We go through 105 compounds from PubChem BioAssay AID504843 (Broad Institute, 2011).

In all, about 1,200 compounds went through this assay and about 360 (30%) were called active. The rule behind the calls is not given here. These entries were drawn from the full list. Where a call stands in place of a potency, no number is given. Potency and affinity values are given separately.

This assay is described as follows: bacterial growth inhibition, dose response, counter-screen, BacTiter-Glo luminescence, cherry-picked samples (AID 504843).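 Note: growth measured after 8 h incubation at 30 °C.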 As to conditions: BacTiter-Glo ATP luminescence; series mostly up to 15 µM.
On to `COc1ccc(C(=O)OC(C)CN2CCN(C)CC2)cc1` (stereo not given), for which the compound was called inactive.

Turning to `CC(=O)c1ccc(NC(=O)CSc2nc(N3CCOCC3)nc(N3CCOCC3)n2)cc1`, the call was inactive.

On to `NC(=O)C1CCN(C(=O)CSc2nc3ccccc3o2)CC1`, for which the outcome was inactive.

Consider `CCCCNC(=O)NNC(=O)c1ccc(F)cc1`, for which the compound was classed as inactive.

For the compound `COc1ccc(C2OC(=O)CC2C(=O)NCc2ccc(F)cc2)cc1OC` (stereo not given), the outcome was inactive.

With `CCOC(=O)N1CCN(c2ccc(C(=O)CC)cc2F)CC1`, the outcome was inactive.

As for `O=C(O)Cn1cc(C(=S)N2CCOCC2)c2ccccc21`, the compound was classed as inactive.

For the compound `O=C(NC(=S)N1CCc2ccccc21)c1ccccc1Cl`, the outcome was inactive.

For `COCCn1c(=NC(=O)c2ccc3c(c2)OCCO3)sc2cc(S(N)(=O)=O)ccc21`, the call was inactive.

On to `CCOC(=O)C1=C(C)c2ccccc2OC1(C(=O)OCC)C(C)C` (stereo not given), for which the outcome was inactive.

Turning to `CCOc1ccc(S(=O)(=O)Nc2cc(Cl)ccc2O)cc1`, the compound was classed as inactive.

In the case of `Cc1ccc(NC(=O)CCCc2nc3ccccc3s2)c(O)c1`, the compound was classed as inactive.

With `O=C(COc1ccc2c3c(c(=O)oc2c1)CCCC3)NCCCn1ccnc1`, the compound was classed as inactive.

For `O=C(N/N=C/c1cn(-c2cccs2)nc1-c1ccccc1)c1ccccc1O`, the outcome was inactive.

Turning to `Oc1c(Cl)cc(Cl)cc1C1Nc2ccccc2-n2cccc21` (stereo not given), the compound was classed as inactive.

As to `COc1ccc(N(C2=NCCCS2)S(=O)(=O)c2ccc(C(C)(C)C)cc2)cc1`, the call was inactive.

Take `Cc1cc(C(=O)CN2C(=O)C3CC=CCC3C2=O)c(C)n1-c1ccccc1` (stereo not given): the compound was classed as inactive.

As for `C=C(C)CSc1nnc(-c2ccc(OC)c(OC)c2)n1N`, the compound was classed as inactive.

For the compound `CCCCC1C(=O)N(c2ccccc2)N(c2ccc(O)cc2)C1=O` (stereo not given), the compound was called inactive.

For `CCCCOc1ccc(C2CC(=O)N(C)C2=O)cc1` (stereo not given), the result was inactive.

As to `CO[C@H]1/C=C/O[C@@]2(C)Oc3c(C)c(O)c4c(O)c(c5c(c4c3C2=O)NC2(CCN(CC(C)C)CC2)N=5)=NC(=O)/C(C)=C\C=C\[C@H](C)[C@H](O)[C@@H](C)[C@@H](O)[C@@H](C)[C@H](OC(C)=O)[C@@H]1C`, the outcome was inactive.

As for `CCc1cccc(CC)c1NC(=S)NCC(c1cccnc1)N(C)C` (stereo not given), the outcome was inactive.

For the compound `CCCCNC(=O)COC(=O)CCC(=O)c1cccs1`, the outcome was inactive.

As to `O=C(CCCn1c(=O)[nH]c2ccsc2c1=O)N1CCCCC1`, the result was inactive.

Regarding `Cc1n[nH]c(=O)nc1N1CCc2ccccc2C1`, the compound was called inactive.

On to `CCOc1nc(Nc2ccc(OC)c(Cl)c2)nc(OCC)n1`, for which the call was inactive.

Turning to `CC1=NN(c2ccccc2)C(=O)C1c1ccccc1` (stereo not given), the result was inactive.

With `Cc1ccc(OC(=O)c2cc(=O)c3ccccc3o2)cc1`, the compound was called inactive.

Take `COc1cccc(-c2nn3c(-c4ccccn4)nnc3s2)c1`: the result was inactive.

Consider `Clc1ccc(-c2nnc3c4ccccc4nc(N4CCOCC4)n23)cc1Cl`, for which the compound was called inactive.

On to `CC(C)n1ncc2c(C(=O)N3CCN(Cc4ccc(Br)s4)CC3)cc(C3CC3)nc21`, for which the compound was called inactive.

Turning to `CC(=O)c1c(C)[nH]c(C(=O)Nc2ccccc2N2CCOCC2)c1C`, the compound was called inactive.

Regarding `Cc1ccc(CS(=O)(=O)CCC(=O)NCCCN2CCCC2)cc1`, the outcome was inactive.

Turning to `CCCn1c(N)c(C(=O)CSc2nnnn2-c2ccc(O)cc2)c(=O)n(C)c1=O`, the call was inactive.

As for `COCC(=O)Nc1ccccc1Br`, the outcome was inactive.

Take `CCc1nnc(NC(=O)C2CCC2)s1`: the outcome was inactive.

As for `COc1cc(CN(C2CCCCC2C)S(=O)(=O)c2ccc(S(=O)(=O)NC3CC3)cc2)cc(OC)c1OC` (stereo not given), the compound was classed as inactive.

As for `COc1ccc(-c2cc([C@H]3[C@@H]4C=CCC[C@@]4(C)C(=O)N3Cc3ccccc3)ccc2F)cc1`, the compound was called inactive.

Regarding `NS(=O)(=O)c1ccc(CCNc2nc(C(F)(F)F)nc3ccccc23)cc1`, the outcome was inactive.

Regarding `Cc1ccnc(NC(c2cccnc2)c2ccc3cccnc3c2O)c1` (stereo not given), the compound was classed as inactive.

With `CCCOc1cc(C)c(S(=O)(=O)N2CCN(C)CC2)cc1C`, the outcome was inactive.

In the case of `O=C1CN(C(=O)COC(=O)c2cc(S(=O)(=O)N3CCOCC3)ccc2Cl)c2ccccc2N1`, the result was inactive.

As to `Cc1ccc(C)c(NC(=S)N(CCc2ccncc2)C(C)C)c1`, the compound was classed as inactive.

Regarding `CC(C)Cc1ccc(CN2CCCC(NC(=O)Cn3cnnn3)C2)cc1` (stereo not given), the result was inactive.

Consider `COCc1cc(CNC(=O)C2CCC(=O)N(Cc3ccccc3OC)C2)[nH]n1` (stereo not given), for which the compound was called inactive.

Turning to `COc1cccc(CN2CC(C(=O)NCCOc3cccnc3)CCC2=O)c1` (stereo not given), the call was inactive.

Consider `CC(C)C[C@@H](CN1CCC[C@@H]1CN1C(=O)C(=O)NC[C@@H]1Cc1ccccc1)N1C[C@H](Cc2ccc(O)cc2)N(CC2CCCCC2)C(=O)C1=O`, for which the compound was classed as inactive.

In the case of `Cc1cc(Nc2nc3ccccc3nc2Cl)n(-c2ccccc2C)n1`, the compound was called inactive.

In the case of `Cc1cc(C)cc(CSc2nnc(C)c(=O)[nH]2)c1`, the result was inactive.

As to `Cc1ccc(C)n1-c1ccc(-c2ccnc(N)n2)cc1`, the result was inactive.

Regarding `O=C(CCNS(=O)(=O)c1ccccc1C(F)(F)F)NCCCN1CCOCC1`, the call was inactive.

As to `COc1ccc(S(=O)(=O)N(C)c2ccc(C(=O)N3CCOCC3)cc2)cc1`, the outcome was inactive.

As for `COc1cccc(CNC(=O)CN2C(=O)CCSc3ccc(S(=O)(=O)N4CCCC4)cc32)c1`, the call was inactive.

For the compound `COC(=O)/C(=C/c1ccco1)NC(=O)c1ccccc1`, the call was inactive.

For `COc1ccc(-n2c(O)c(/C=N/NS(=O)(=O)c3cccc([N+](=O)[O-])c3)c3ccccc3c2=O)cc1OC`, the compound was called inactive.

For the compound `O=C(N/C(=C/c1cccc([N+](=O)[O-])c1)C(=O)N1CCOCC1)c1ccc(Br)cc1`, the result was inactive.

Take `Nc1cc(OC(=O)c2ccc(F)cc2)nn1S(=O)(=O)c1ccc(F)cc1`: the outcome was inactive.

Consider `CCc1nc2ccccc2c(C(=O)OC2CCOC2=O)c1C` (stereo not given), for which the call was inactive.

`O=C(O)c1cccc(NC(=O)c2ccccc2)c1`: the compound was called inactive.

Take `c1ccc(NC(=NCc2ccco2)c2ccccc2)cc1`: the outcome was inactive.

As for `CC(C)c1c(C(=O)N/N=C/C2CC=CCC2)nnn1-c1nonc1N` (stereo not given), the compound was called inactive.

For `O=C(CN1CCN(c2ccccc2F)CC1)NC(=O)NCc1ccccc1`, the call was inactive.

As for `Cc1nc(N2CCN(S(=O)(=O)c3ccc(Br)cc3)CC2)c2c(C)c(C)sc2n1`, the compound was classed as inactive.

Regarding `O=C(O)c1ccc(CSc2nnc(-c3ccncc3)n2-c2ccc(Cl)cc2)cc1`, the outcome was inactive.

As for `COC(=O)c1sc(NC(=O)CSc2nnnn2-c2ccc(C)cc2C)nc1C`, the call was inactive.

`CCCc1cc(=O)[nH]c2nnc(SCC(=O)Nc3ccc4c(c3)OCCO4)n12`: the call was inactive.

Take `COc1ccccc1NS(=O)(=O)c1ccc2[nH]c(=S)oc2c1`: the call was inactive.

For `c1ccc(C2NCCc3ccccc32)cc1` (stereo not given), the result was inactive.

Consider `CCOc1ccc2nc(NC(=O)CN3CCC(n4nnc5cc(F)ccc54)CC3)sc2c1`, for which the compound was called inactive.

As to `Cc1cc(C)c2oc(=O)cc(CN3CCN(Cc4ccc5c(c4)OCO5)CC3)c2c1`, the compound was called inactive.

As to `O=C(Nc1ccc(Oc2ccccc2)nc1)C1CCCCN1Cc1ccc(OCCO)cc1` (stereo not given), the compound was called inactive.

Regarding `COCCn1c(-c2cccc([N+](=O)[O-])c2)nc2c1c(=O)[nH]c(=O)n2Cc1ccccc1`, the compound was classed as inactive.

Consider `COCCCNc1nc2c(c(=O)[nH]c(=O)n2C)n1CC(O)COc1cccc(C)c1` (stereo not given), for which the result was inactive.

For the compound `CCCNc1nc2c(c(=O)[nH]c(=O)n2C)n1CCCc1ccccc1`, the call was inactive.

Turning to `CCC1CCCCN1Cc1nc2c(c(=O)n(C)c(=O)n2C)n1CCCc1ccccc1` (stereo not given), the result was inactive.

Turning to `CC(C)c1ccc(OCC(=O)NC2=NCCS2)cc1`, the result was inactive.

Take `COc1ccc(-c2noc(CSc3nnc(-c4ccncc4)n3-c3ccc(F)cc3)n2)cc1OC`: the compound was called inactive.

On to `CCCCN1CC(COCc2ccccc2)Oc2cccc(N3CCCC3)c2S1(=O)=O` (stereo not given), for which the result was inactive.

For `S=C(NCCCn1ccnc1)Nc1cccc(Cl)c1`, the result was inactive.

As for `O=C(CCCCCNC(=O)c1ccccc1)C[N+](=O)[O-]`, the compound was called inactive.

In the case of `CN1CC(c2ccccc2Cl)C2(COc3ccccc3C2=O)C12C(=O)Nc1ccccc12` (stereo not given), the outcome was inactive.

For the compound `CCC1=C(c2ccc(C)cc2)S(=O)(=O)N=C1N1CCC(C(=O)NCCCN2CCCCC2C)CC1` (stereo not given), the compound was called inactive.

On to `COc1ccc2[nH]c3c(=O)n(CCN4CCOCC4)cnc3c2c1`, for which the compound was classed as inactive.

`O=C1/C(=C/c2cccnc2)Oc2cc(OS(=O)(=O)c3ccccc3)ccc21`: the outcome was inactive.

For the compound `CN(C)C(=S)Nc1ccc2ccccc2c1`, the compound was called inactive.

Consider `COc1ccc(NS(=O)(=O)c2ccc(NC(=O)Cc3cccs3)cc2)cc1`, for which the compound was called inactive.

As for `CCN(CC)C(=O)Cn1cc(C(=O)C(=O)NCCCn2ccnc2)c2ccccc21`, the outcome was inactive.

For `O=C(NCC1CCCO1)C(c1cccs1)N(C(=O)c1ccc(CN2CCOCC2)o1)c1ccc(Cl)cc1` (stereo not given), the call was inactive.

Take `O=C1CCCC2=C1C(c1cccs1)CC(=O)N2c1ccc(F)cc1` (stereo not given): the compound was classed as inactive.

For `O=C1CCCC2=C1CC(C(=O)OCc1ccccc1)C(=O)N2Cc1ccccc1` (stereo not given), the compound was called inactive.

`Cc1ccc[n+](CC(=O)c2cc3ccccc3oc2=O)c1`: the call was inactive.

On to `O=C1Nc2ccc(S(=O)(=O)NCCCO)c3cccc1c23`, for which the result was inactive.

Regarding `Cc1ccc(S(=O)(=O)Nc2c(C)n(C)n(-c3ccccc3)c2=O)cc1C(=O)NCc1ccco1`, the result was inactive.

For `Cc1ccc(C(=O)CN2/C(=C(\O)c3ccccc3)C(=O)c3ccccc3S2(=O)=O)c(C)c1`, the call was inactive.

For `CCn1c(C)nc2cc(C(=O)N/N=C/c3ccc(OC)c(O)c3)ccc21`, the compound was called inactive.

As to `O=C(Cc1ccccc1)Nc1ccc2oc(=O)ccc2c1`, the compound was classed as inactive.

In the case of `COc1cccc(-c2nn(-c3ccccc3)cc2CN(C)C(C)c2ccncn2)c1` (stereo not given), the call was inactive.

Turning to `O=S(=O)(N1CCCCC1)N1CCN(c2ccccc2F)CC1`, the result was inactive.

`CCOC(=O)c1cnn(-c2cc(C)c3ccccc3n2)c1N`: the compound was classed as inactive.

With `O=C(CSc1cccc2cccnc12)N/N=C/c1ccncc1`, the outcome was inactive.

For the compound `CCn1nc(-c2ccccc2)c2nc3ccccc3nc21`, the compound was classed as inactive.

As for `Cc1cc(C(F)F)n2nc(C(=O)Nc3c(F)cc(F)cc3Br)nc2n1`, the outcome was inactive.

Take `Cn1c(N)c(C(=O)COC(=O)c2nc(Cl)ccc2Cl)c(=O)n(C)c1=O`: the call was inactive.

On to `CC(C)N(c1ccccc1)c1ccc(NC(=O)COC(=O)CCN2C(=O)c3cccc([N+](=O)[O-])c3C2=O)cc1`, for which the outcome was inactive.

For `CN1CCCC(OC(=O)CCCCC(=O)OC2CCCN(C)C2)C1` (stereo not given), the call was inactive.
